Screens: PubChem BioAssay, several laboratories
Yeast superoxide: lowers age-related superoxide in aged yeast cells | S. cerevisiae aged cells, superoxide DHE fluorescence; stronger effect = lower value | superoxide response (% of plate mean), % at 10 µM | 0.18% of 330,000 active;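 active = superoxide response under a set limit, about three screen SD below normal, cut at about 65% in these data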;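 also: yeast aged for seven days with compound at 30 °C before DHE staining; 100% = average MFI of all compound-treated wells on the plate with controls excluded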
ABCB6 inh MLPCN: human ABCB6 transporter inhibition | K562-ABCB6 porphyrin accumulation, flow cytometry, 1 h; stronger effect = lower value | fluorescence ratio to DMSO, % at 10 µM | 0.19% of 360,000 active | AID 602162;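 active = fluorescence ratio to DMSO below 75%, the collection mean minus 3 SD; inconclusive = too few cells collected in the well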;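 also: signal is porphyrin accumulated inside mitochondria; 100% equals median channel fluorescence of DMSO control wells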
Platelet DG rel: platelet dense granule release activity. human platelet-rich plasma, SFLLRN dense granule ATP release, luminescence. inhibition, %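 (compounds screened at 7.5 µM in platelet-rich plasma)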. 0.22% of 300,000 active. AID 1663;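 active = mean replicate score, as percent of positive control, at or above 50; inconclusive = mean below 50 but at least one replicate at or above 50; inactive = mean and every replicate below 50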
VLA-4 inh: inhibition in a human VLA-4 binding assay; P13612; VLA-4 expressing cells, ligand binding flow cytometry; inhibition, % (about 7 µM as worked out from the volumes in the protocol); 0.2% of 330,000 active; in the data active = inhibition above about 50%
Target sequence (P13612 whole entry, looked up): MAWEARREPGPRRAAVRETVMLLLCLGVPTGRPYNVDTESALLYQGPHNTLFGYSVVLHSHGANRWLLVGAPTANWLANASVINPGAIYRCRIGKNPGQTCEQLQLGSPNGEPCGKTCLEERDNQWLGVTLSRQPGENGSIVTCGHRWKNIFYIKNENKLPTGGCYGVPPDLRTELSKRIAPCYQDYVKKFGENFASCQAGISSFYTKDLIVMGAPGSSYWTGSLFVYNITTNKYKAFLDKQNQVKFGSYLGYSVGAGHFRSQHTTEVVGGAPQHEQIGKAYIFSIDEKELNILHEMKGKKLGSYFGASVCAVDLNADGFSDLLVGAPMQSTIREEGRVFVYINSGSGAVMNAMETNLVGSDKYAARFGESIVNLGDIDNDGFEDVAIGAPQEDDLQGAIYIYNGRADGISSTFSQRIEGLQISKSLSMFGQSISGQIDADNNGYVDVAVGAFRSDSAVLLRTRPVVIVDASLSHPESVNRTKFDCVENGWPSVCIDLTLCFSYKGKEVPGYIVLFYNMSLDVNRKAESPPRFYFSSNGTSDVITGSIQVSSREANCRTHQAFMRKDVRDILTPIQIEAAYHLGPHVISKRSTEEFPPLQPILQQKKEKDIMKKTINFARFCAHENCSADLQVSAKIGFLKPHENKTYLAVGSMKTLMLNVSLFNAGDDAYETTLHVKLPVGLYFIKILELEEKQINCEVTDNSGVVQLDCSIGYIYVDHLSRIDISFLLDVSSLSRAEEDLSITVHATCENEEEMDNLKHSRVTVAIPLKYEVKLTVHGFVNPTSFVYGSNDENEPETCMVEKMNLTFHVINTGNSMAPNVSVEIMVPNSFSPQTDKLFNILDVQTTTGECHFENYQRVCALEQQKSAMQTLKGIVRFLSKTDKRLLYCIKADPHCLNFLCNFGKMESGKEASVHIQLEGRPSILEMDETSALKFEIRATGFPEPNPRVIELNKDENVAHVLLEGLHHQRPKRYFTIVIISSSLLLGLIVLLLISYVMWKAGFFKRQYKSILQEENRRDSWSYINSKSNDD
SKN-1 inh: blocks SKN-1 activity in C. elegans; inhibition, % at 21.8 µM; 0.49% of 360,000 active; C. elegans VP596 Pgst-4::GFP/RFP ratio, acrylamide-induced, 24 h; AID 624304;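 active = interference check ratio from 0.5 to 1.5 plus GFP to RFP signal ratio inhibition reaching or exceeding a fixed threshold, cut at about 30% in these data, passing the limit was not always enough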
Starred values were filed as active, the others as inactive; u = inconclusive; x = no result shown. Shown are actives, neighbours in structure and some others; about 1.2% of the full set was active somewhere.

SMILES | Yeast superoxide | ABCB6 inh MLPCN | Platelet DG rel | VLA-4 inh | SKN-1 inh
O=C(c1ccc(N2CCCC2=O)cc1)N1CCN(c2ccccc2Cl)CC1 | 44.5* | 97.0 | x | 4.9 | -3.3
CC(=O)CSc1nc2ccccc2s1 | 89.5 | 93.0 | 2.7 | -10.4 | 34.2*
Cc1cc2ccccc2nc1SCC(=O)N1c2ccccc2CC1C (stereo unspecified) | 100.2 | 93.0 | 67.4* | 11.6 | -2.8
O=C(Nc1ccc2c(c1)OCO2)c1cccc(F)c1 | 135.6 | 102.0 | 1.9 | -12.7 | 40.1*
Cc1cc(C)cc(C(O)c2ncc(-c3ccc(F)cc3)[nH]2)c1 (stereo unspecified) | x | 101.0 | x | x | 2.9
CCC(CC)C(=O)N(C)c1c(C)nc2c(OCc3ccc(C#N)cc3)cccn12 | x | 98.0 | x | x | 1.0
CCCC(C(=O)Nc1ccc(S(=O)(=O)N2CCOCC2)cc1)c1ccccc1 (stereo unspecified) | 95.0 | 100.0 | x | 10.8 | 36.9*
O=C1CCC(c2ccc(-n3ccnc3)cc2)=NN1 | 101.3 | 91.0 | 82.1* | -5.7 | -12.3
CCn1c2ccccc2c2cc(NC(=O)CSc3nnc(-c4cccc(Cl)c4)o3)ccc21 | 102.8 | 101.0 | 61.1* | 5.9 | -0.5
C#CCNC(=O)C[C@@H]1C[C@@]2(C(=O)OCC)CCCC=C2N(CCC2=CCCCC2)C1=O | x | x | x | x | -6.0
N#Cc1ccsc1NC(=O)CN1CCN(c2ccccn2)CC1 | 93.0 | 99.0 | -0.3 | -10.8 | -8.5
Fc1cccc(-c2csc(-c3ccno3)n2)c1 | 97.1 | 109.0 | 3.8 | 8.3 | 51.9*
COc1ccc(C(=O)Nc2ccc(N3CCOCC3)cc2)cc1OC | 127.8 | 91.0 | 66.2* | 6.5 | 10.1
COc1ccc(C(=O)Nc2nc3ccccc3s2)c(OC)c1 | 86.3 | 92.0 | 82.8* | 11.8 | 0.4
O=C(/C=C/c1ccc(O)cc1)c1ccccc1 | 119.7 | 96.0 | 72.1* | 4.2 | 1.5
CCCCNC(=O)c1ccccc1C(=O)NCCCC | 96.3 | 98.0 | 16.5 | 9.7 | -1.6
O=C(CSc1ccc(Cl)cc1)N1CCN(c2ncc(C(F)(F)F)cc2Cl)CC1 | 87.0 | 102.0 | -3.5 | 7.4 | 55.9*
Cn1c(=O)oc2cc(S(=O)(=O)Nc3cccc(C(=O)O)c3)ccc21 | 120.0 | 99.0 | -8.0 | -5.5 | -3.4
Cc1ccc(S(=O)(=O)N2[C@@H](c3ccc(Cl)cc3)C(C(=O)OC(C)(C)C)=CC[C@H]2c2ccc(Cl)c(Cl)c2)cc1 | x | 97.0 | x | x | 5.6
Cc1ccc(/C=N/Nc2ccc(C(=O)O)cc2)s1 | 101.2 | 86.0 | 83.0* | 6.4 | 3.7
Nn1c(=S)[nH]c2sc3c(c2c1=O)CCCC3 | 84.4 | 98.0 | 5.1 | 12.5 | 35.6*
COc1ccc(NC(=O)NC(C(F)(F)F)C(F)(F)F)cc1 | 101.2 | 96.0 | -8.2 | 20.1 | 43.1*
Clc1ccc(N2CCN(/N=C/c3ccncc3)CC2)cc1 | 105.3 | 96.0 | 10.4 | -3.1 | 62.1*
Fc1ccc(NC(=S)Nc2cccnc2)cc1 | 97.7 | 101.0 | 6.2 | 9.7 | 7.0
COC(=O)C[C@@H]1C=C[C@H](NC(=O)c2ccccc2)[C@@H](CO)O1 | x | x | x | x | 5.6
SMILES | Yeast superoxide | ABCB6 inh MLPCN | Platelet DG rel | VLA-4 inh | SKN-1 inh
c1ccc(-c2ccc(-c3nc(-c4cccnc4)no3)cc2)cc1 | 82.5 | 100.0 | 22.6 | -12.9 | 43.1*
O=C(NCc1cccnc1)c1ccc(COc2ccc(Cl)cc2Cl)o1 | 101.5 | 99.0 | 3.8 | -5.4 | 0.0
COc1ccccc1CNC(=O)C1CCN(C(=O)N(C)C)CC1 | 81.7 | 99.0 | 3.3 | 7.4 | 35.4*
COc1ccc([C@@H]2CC=C(C(=O)O)[C@H](c3ccc(C)cc3)N2S(=O)(=O)c2ccc(C)cc2)cc1OC | 100.4 | 102.0 | x | -20.8 | 14.4
CCOC(=O)c1cc(C)sc1NC(=O)C(c1ccccc1)c1ccccc1 | 115.0 | 114.0 | 2.0 | 8.3 | -1.7
CCCCNc1c(-c2cccnc2)nc2nc(C)cc(C)n12 | x | 120.0 | x | x | 19.7
O=C1C=C(c2ccccc2)C(=O)N1Nc1ccccc1 | 101.6 | 97.0 | 61.2* | 17.0 | -14.4
CCCCNC(=O)c1nc(-c2cnc(C)cn2)oc1-c1ccc(Cl)cc1 | x | x | x | x | -0.2
COc1cccc(Nc2nc(C(N)C3CCCCC3)cs2)n1 (stereo unspecified) | x | 105.0 | x | x | -4.2
COc1cccc(CNC(=O)[C@@H]2CCCN2C(=O)[C@@H]2CCCN2S(=O)(=O)c2ccc(OC)c(C)c2)c1 | x | 98.0 | x | x | -0.1
Cc1cc(N(C)C)ccc1N=Nc1ccc2ncccc2c1 | 85.9 | 97.0 | 23.4 | -12.6 | 69.3*
Clc1ccc(-c2cn3cc(Br)ccc3n2)cc1Cl | 94.8 | 101.0 | -0.1 | -10.0 | 56.8*
